Assay outcomes from PubChem.
Tau filament bind – qHTS Assay for Tau Filament Binding; Microtubule-associated protein tau (Homo sapiens), P10636; recombinant tau filaments, thioflavin S fluorescence, 15 h; filaments grown with octadecylsulfate alongside compound; Potency, µM (highest dose often 57.1 µM); hit rate 2% among 71,000; AID 596, 2007;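 note: actives lower thioflavin S fluorescence by blocking filaments or displacing dye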
Target sequence (P10636 whole entry, looked up): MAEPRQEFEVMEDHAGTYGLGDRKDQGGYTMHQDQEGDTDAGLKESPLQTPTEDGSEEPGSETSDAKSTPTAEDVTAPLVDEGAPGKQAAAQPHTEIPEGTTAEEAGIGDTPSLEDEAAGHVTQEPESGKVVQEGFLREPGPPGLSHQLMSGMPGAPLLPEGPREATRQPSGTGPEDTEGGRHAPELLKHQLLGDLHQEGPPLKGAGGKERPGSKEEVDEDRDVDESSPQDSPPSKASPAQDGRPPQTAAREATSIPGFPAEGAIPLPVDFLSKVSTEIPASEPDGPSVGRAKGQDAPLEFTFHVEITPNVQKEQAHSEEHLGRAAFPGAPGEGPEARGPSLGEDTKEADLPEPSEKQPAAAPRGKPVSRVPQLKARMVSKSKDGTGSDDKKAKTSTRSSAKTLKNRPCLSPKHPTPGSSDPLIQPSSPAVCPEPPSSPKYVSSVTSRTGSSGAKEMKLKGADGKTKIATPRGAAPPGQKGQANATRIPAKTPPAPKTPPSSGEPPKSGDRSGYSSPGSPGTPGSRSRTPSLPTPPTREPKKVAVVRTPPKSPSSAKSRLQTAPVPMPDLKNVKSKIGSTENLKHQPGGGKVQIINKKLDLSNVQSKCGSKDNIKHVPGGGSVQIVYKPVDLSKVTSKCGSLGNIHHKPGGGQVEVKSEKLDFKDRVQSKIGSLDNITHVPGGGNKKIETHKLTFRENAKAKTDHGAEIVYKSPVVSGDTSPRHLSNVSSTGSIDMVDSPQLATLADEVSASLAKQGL
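Tau 2 uM in ThS buffer dispensed; compound added; 60 uM ODS added (finals 1 uM tau, 30 uM ODS); 15 h 37 C; fluor ex450/em510.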
BRCT PPI red – qHTS Assay for Inhibitors of BRCT-Phosphoprotein Interaction (Red Fluorophore). AID 892, 2007. hit rate 0.03% among 75,000. Breast cancer type 1 susceptibility protein (Homo sapiens), P38398. BRCT-phosphopeptide binding, red fluorescence polarization. Potency, µM (series often up to 76.9 µM), hits mostly inhibitors
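Fluorescence polarization: 100 nM His-tagged BRCA1 BRCT with 100 nM TAMRA-labelled phospho-BACH1 decapeptide, phosphate buffer pH 7.3 with 150 mM NaCl, DTT, 0.01% Tween 20; 12 min RT. Binding inhibition seen as FP decrease.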
TsaE inh – qHTS Assay for Inhibitors of YjeE; tRNA threonylcarbamoyladenosine biosynthesis protein TsaE (Escherichia coli (strain …; purified YjeE enzyme, qHTS inhibition assay; Potency, µM; hit rate 0.05% among 71,000; AID 605, 2007
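Purified YjeE (10 uM) with BODIPY Texas Red-labeled ADP probe (2 uM); compounds pin-transferred, 15 min at room temperature. Binding inhibition read as decreased fluorescence polarization; ADP titration as control.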
BRCT inh green – qHTS Assay for Inhibitors of BRCT-Phosphoprotein Interaction (Green Fluorophore) | BRCA1 BRCT-phosphopeptide binding, green fluorescence polarization | AID 875, 2007 | Breast cancer type 1 susceptibility protein (Homo sapiens), P38398 | hit rate 0.05% among 75,000 | Potency, µM (series often up to 76.9 µM), hits mostly inhibitors
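Compounds were incubated for 12 min at room temperature with a complex of 100 nM fluorescein-tagged pBACH1 decapeptide and 250 nM His-tagged BRCT protein. Buffer was phosphate pH 7.3 with EDTA, DTT and Tween 20. Disruption of binding lowers the polarization signal.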
Hsp90 Hop PPI – qHTS Assay for Disrupters of an Hsp90 Co-Chaperone Interaction. AlphaScreen TPR2A-His6 binding biotin-Hsp90 C-terminal peptide. Potency, µM (doses to about 57 µM). hit rate 0.44% among 71,000; active = well fitted curve in either direction with a large enough effect; inconclusive = small, poorly fitted or top-dose-only effect, or another doubt
DNA Pol III inh – qHTS Assay for Inhibitors of DNA Polymerase III Holoenzyme System. reconstituted DNA polymerase III holoenzyme replication, biochemical. Potency, µM (highest dose often 57.1 µM). hit rate 0.25% among 71,000. AID 603, 2007
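Reconstituted *E. coli* holoenzyme (0.35 nM Pol III, 1 nM beta, 154 nM SSB, 2 nM primase) was preincubated with compound for 15 min at RT. Synthesis on 1.4 nM ssM13Gori ran 35 min, then was stopped with PicoGreen/EDTA and read as dsDNA fluorescence.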
Large screens that a line does not name were inactive. This is a sample that favours compounds with a hit; in the whole collection about 2.3% have one here. Unless noted, calls come from the whole dose curve; as a rule, active = well fitted curve in the direction sought with a large enough effect; inconclusive = small, poorly fitted or top-dose-only effect, or another doubt; inactive = no such curve, though single readings can be large; an effect the other way counts as inactive or inconclusive.

Cc1c(N2C(=O)c3ccc4c5c(ccc(c35)C2=O)CC4)c(=O)n(-c2ccccc2)n1C	Tau filament bind 16µM, DNA Pol III inh 25µM
COc1ccc(COC(=O)N/N=C2/C[C@@H](O)[C@@H](O)[C@@H]3[C@@H]4C(=O)N(C5CCCCC5)C(=O)[C@H]4CC[C@H]23)cc1	none (no result: Tau filament bind, TsaE inh, Hsp90 Hop PPI, DNA Pol III inh)
CC(=O)N1CCN(c2ccc(NCc3ccc(C)s3)cc2)CC1	Tau filament bind inconclusive
CCCOC(=O)c1ccc(Oc2c(-c3ccc(O)cc3O)n[nH]c2C)cc1	Tau filament bind 20µM
Cc1nc2c(c(=O)n1CCC1=CCCCC1)c1nc3ccccc3nc1n2/N=C/c1ccco1	Tau filament bind 2µM
COc1cccc(-c2nc(NC3CCNCC3)c3ccccc3n2)c1	DNA Pol III inh 31.6µM
O=C(Nc1ccc2c(c1)OCO2)c1cc2ncc(Br)cn2n1	Tau filament bind 25.1µM
Cc1ccc2c(c1)N(C(=O)CSc1nncn1C)C(C)(C)c1ssc(=S)c1-2	Tau filament bind 15.8µM, Hsp90 Hop PPI inconclusive
c1ncc(CC2CCNCC2)[nH]1	Tau filament bind inconclusive
Cc1cc2c(nc1C)CCCN2C[C@@H](O)CN1CCN(C)CC1	none (no result: Tau filament bind, TsaE inh, Hsp90 Hop PPI, DNA Pol III inh)
Cc1ccc2c(c1)C1C=CCC1C(C(=O)O)N2 (centres undefined)	Tau filament bind inconclusive, BRCT PPI red inconclusive, Hsp90 Hop PPI inconclusive, DNA Pol III inh inconclusive
O=C(Nc1sc2c(c1C(=O)O)CCCC2)c1cccs1	none
CCC(C)Nc1ccc(NC(C)CC)cc1 (centres undefined)	Tau filament bind 15.8µM, TsaE inh 100µM, Hsp90 Hop PPI inconclusive
COc1ccc2nc3c(cc2c1)c(NC(=O)c1cccs1)nn3CC(C)C	Hsp90 Hop PPI 25.1µM
O=C(c1cc2nc3c(c(C(F)(F)F)n2n1)CCc1ccccc1-3)N1CCN2CCCC2C1 (centres undefined)	Tau filament bind 12.6µM, Hsp90 Hop PPI inconclusive
CCCCCCCNS(=O)(=O)c1cccc2c(Cl)cccc12	Tau filament bind 40µM, Hsp90 Hop PPI inconclusive
Fc1ccc(-n2c(-c3ccco3)nc3nc4ccccc4nc32)cc1	Tau filament bind 12.6µM
O=c1c(-c2cc(F)cc(F)c2)nc2cnc(N3CCNCC3)nc2n1Cc1cccs1	Tau filament bind inconclusive
CCC(c1nnc(SCC(=O)Nc2ccc(C(=O)Nc3ccccc3OC)cc2)o1)N(C)C (centres undefined)	Tau filament bind 20µM
N=C(N)SCCSC(=N)N	none
CCCCOc1ccc(-c2nnn(C(C)(C)C(=O)OC)n2)cc1	Hsp90 Hop PPI 25.1µM
O=C(Nc1ccc(N2CCOCC2)cc1)c1ccc2nc(-c3ccco3)c(-c3ccco3)nc2c1	Tau filament bind 7.94µM
Cc1ccc(NC(=O)CCNS(=O)(=O)c2cccc3nonc23)cc1	none
CCOCCOC(=O)C1=C(C)Nc2ccc(C)cc2S1	Tau filament bind 12.6µM
COc1ccc(NCc2nnc(SCC(=O)Nc3cccc(C)c3)o2)cc1	Tau filament bind 15.8µM
COc1ccccc1CCn1c(=O)c(-c2ccc(F)cc2)nc2cncnc21	none
CN[C@]1(C)[C@@H]2CC[C@@H](C2)C1(C)C	none
O=C(O)c1cccc(CN2CCCCC2)c1	none
O=S(=O)(Nc1ccc2c(c1)OCO2)c1ccc(Br)s1	Tau filament bind 20µM, Hsp90 Hop PPI inconclusive
Cc1ccc(NC(=O)CC2Nc3ccccc3NC2=O)cc1Cl (centres undefined)	Tau filament bind 20µM
Cc1ccc(NC(=O)CN2CC(C)SC2=NC2CCCCC2)cc1 (centres undefined)	Tau filament bind 13µM
CC(=O)Oc1ccc2c(c1)CCC1C2CC[C@]2(C)C(OC(C)=O)CCC12 (some centres undefined)	none (no result: Tau filament bind, TsaE inh, Hsp90 Hop PPI, DNA Pol III inh)
COc1ccc(-c2oc3cc(OC)ccc3c(=O)c2O)cc1	none (no result: Tau filament bind, TsaE inh, Hsp90 Hop PPI, DNA Pol III inh)
O=C(Nc1ccc2c(c1)OCO2)c1cnn2c(C(F)(F)F)cc(-c3ccco3)nc12	Tau filament bind 0.501µM
Cc1cc(=O)cc2oc3cc(N)c(-c4c(C)cc(O)cc4O)c(C)c3nc1-2	BRCT PPI red inconclusive (no result: Tau filament bind, TsaE inh, Hsp90 Hop PPI, DNA Pol III inh)
CC(=O)C1=C(O)C=C(c2ccco2)CC1c1ccco1 (centres undefined)	Tau filament bind 20µM
c1ccc(-c2nn3c(-c4ccco4)nnc3s2)nc1	none
O=S(=O)(Nc1ccc(N2CCOCC2)cc1)c1cccs1	Tau filament bind 15.8µM
COc1ccccc1CCn1c(=O)c(-c2cccc(Cl)c2)nc2cncnc21	Tau filament bind 12.6µM
C=C(C)COc1ccc2c(c1)CCC1C2CC[C@]2(C)C(=O)/C(=N/O)CC12 (some centres undefined)	Hsp90 Hop PPI inconclusive
Cc1c(N=c2c(=O)c3ccccc3c2=O)c(=O)n(-c2ccccc2)n1C	Tau filament bind 15.8µM
COc1ccccc1NC(=O)c1sc2nc(-c3ccco3)ccc2c1N	none
O=C(Nc1cnn(Cc2ccccc2)c1)c1cc2nc(-c3ccco3)cc(C(F)(F)F)n2n1	none
Nc1cccc(B(O)O)c1	none (no result: Tau filament bind, TsaE inh, Hsp90 Hop PPI, DNA Pol III inh)
CC(=O)O[C@@H]1CC[C@]2(C)[C@H]3CC[C@]4(C)[C@H](C[C@H]5CCCC[C@@]54C(C)=O)[C@@H]3CC(=O)[C@@]2(O)C1	none (no result: BRCT PPI red, BRCT inh green)
C/C(CC/C(C)=N/O)=N/O	none
O=C1c2ccccc2C(=O)N1C[C@]1(C(=O)O)NCCS1(=O)=O	none
CC1CC(C)CN(CCC(=O)Nc2cccc(Cl)c2)C1 (centres undefined)	Tau filament bind 20µM
CCc1ccc2oc(-c3cc(N)ccc3Cl)nc2c1	none
CCNc1ncc2nc(C)c(=O)n(C[C@H]3CCCO3)c2n1	none
O=C(c1cc2ncc(Br)cn2n1)N1CCN(C(=O)c2ccco2)CC1	DNA Pol III inh 25µM
C#CCOC(=O)NC(/C=C/CCCC)c1ccccc1 (centres undefined)	none
Nc1nc2c(c(=O)[nH]1)CN(c1ccc(S(N)(=O)=O)cc1)CN2	none
COC(=O)[C@@H]1C[C@@]2(O)[C@@H](O)[C@@H](O)[C@@H](O)C[C@H]2N1Cc1cc(F)ccc1F	none (no result: Tau filament bind, TsaE inh, Hsp90 Hop PPI, DNA Pol III inh)
CC(C)c1ccccc1OCCCCCNCCO	Tau filament bind 12.6µM
Nc1ccc(-c2ccc(Nc3cc(S(=O)(=O)O)c(N)c4c3C(=O)c3ccccc3C4=O)cc2)c(S(=O)(=O)O)c1	none
Cn1c(=O)c(-c2cccs2)nc2cncnc21	none
N#Cc1cccc(-c2nc(NCc3ccccc3)c3ccccc3n2)c1	none
CCc1ccc2oc(-c3cc(N)ccc3O)nc2c1	Tau filament bind 25.1µM
